Source: PubChem BioAssay AID640 (Columbia University Molecular Screening Center, 2007)
In all, about 96,000 compounds went through this assay and about 200 (0.21%) were called active. The entries come from a sample that favours actives as a whole. Unmarked numbers belong to inactive results.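 The calls were made as follows: active = inhibition at 2 µM at or above a set limit, the screen mean plus 3 SD (cut at about 24% in these data); inactive = the rest.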

The molecules below were run against Tyrosine-protein phosphatase non-receptor type 22 (Homo sapiens) (UniProt Q9Y2R2) (assay: blockers of human LYP enzyme activity – biochemical, DiFMUP fluorescence, 2 µM, primary screen (AID 640;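 also: 0% = DMSO with enzyme and 100% = enzyme fully blocked by orthovanadate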)). Conditions: recombinant LYP catalytic domain, at 2 µM, active compounds read high.
Chain of Tyrosine-protein phosphatase non-receptor type 22 (Homo sapiens) (Q9Y2R2 whole entry, looked up, the tested form may be a part): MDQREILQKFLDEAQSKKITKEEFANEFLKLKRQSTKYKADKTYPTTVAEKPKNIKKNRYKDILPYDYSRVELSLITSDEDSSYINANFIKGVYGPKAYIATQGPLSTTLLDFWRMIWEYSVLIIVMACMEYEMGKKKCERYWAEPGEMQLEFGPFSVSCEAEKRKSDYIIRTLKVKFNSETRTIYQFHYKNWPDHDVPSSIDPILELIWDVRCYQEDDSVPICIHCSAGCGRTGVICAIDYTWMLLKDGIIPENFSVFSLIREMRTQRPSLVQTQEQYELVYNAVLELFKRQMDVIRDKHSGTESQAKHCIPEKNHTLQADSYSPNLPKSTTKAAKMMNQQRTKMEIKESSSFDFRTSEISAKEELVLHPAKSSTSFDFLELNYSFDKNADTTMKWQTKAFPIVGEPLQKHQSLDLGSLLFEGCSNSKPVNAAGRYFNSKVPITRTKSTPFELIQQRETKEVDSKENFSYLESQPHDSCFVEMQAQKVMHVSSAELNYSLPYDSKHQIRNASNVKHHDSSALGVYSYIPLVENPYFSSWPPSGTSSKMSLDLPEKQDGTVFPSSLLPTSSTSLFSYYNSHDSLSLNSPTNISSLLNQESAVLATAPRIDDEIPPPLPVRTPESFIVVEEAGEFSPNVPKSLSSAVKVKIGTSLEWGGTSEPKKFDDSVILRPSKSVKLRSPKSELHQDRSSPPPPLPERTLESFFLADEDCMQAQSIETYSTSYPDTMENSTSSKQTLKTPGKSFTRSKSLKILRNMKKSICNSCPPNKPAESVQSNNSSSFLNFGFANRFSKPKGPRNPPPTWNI
Molecule `O=C(NCCCCc1ccccc1)C1CC(c2ccc([N+](=O)[O-])cc2)=NO1` (stereo not drawn) has an inhibition of -3.2%. For `COc1cccc(NC(=O)CN2CCN(c3nc(-c4cccc(OC)c4)cs3)CC2)c1`, the inhibition was 8.7%. For `CNc1nc(SC)nc(N(C#N)CC(=O)OC)n1`, the inhibition was -3.4%. `Cc1ccc(OCC(=O)Nc2cccc3c2CCCC3)cc1C` gave an inhibition of 10%. `C=CCOC(=O)C1=C(C)NC(SCC(=O)OCC)=C(C#N)C1c1ccc(C)cc1` (stereo not drawn) showed an inhibition of -1.5%. `O=C(CCl)NNc1cccc(Cl)n1` was tested, and the inhibition was 2.9%. For `COc1cccc(-c2nnc(NC(=O)c3ccc(S(=O)(=O)N(CC(C)C)CC(C)C)cc3)o2)c1`, the inhibition was 24.4% (active). In the case of `CCOC(=O)c1cnc(SCC(=O)Nc2cccc(OC)c2)nc1N`, the inhibition is reported as -12.3%. `O=C(CSc1nc2ccccc2o1)N1c2ccccc2Sc2ccc(Cl)cc21` was tested, and the inhibition was 4.8%. `c1ccc(CSc2ncnc3c2sc2nc(N4CCOCC4)c4c(c23)CCCC4)cc1` was tested, and the inhibition was 10.1%. `CC(=O)c1cnc(SCCN2C(=O)c3ccccc3C2=O)nc1C` was tested, and the inhibition was -4.7%. Work on `O=S(=O)(N/N=C\c1cccn1-c1ccccc1)c1ccc2ccccc2c1` yielded an inhibition of -4.4%. Work on `Fc1ccccc1COc1ccccc1CNCc1ccncc1` yielded an inhibition of 4.4%. In the case of `O=c1onc(-c2cccs2)n1Cc1ccccc1`, the inhibition is reported as 6.3%. Molecule `O=C(/C=C/NNC(=O)c1cccc(Br)c1)c1ccccc1` has an inhibition of 5.3%. Work on `CCOC(=O)c1c(C)nc2c(c1C)c(=O)oc1ccccc12` yielded an inhibition of -31.8%. For `CCOC(=O)c1nc(Nc2ccc(C(=O)OC)cc2)c2ccccc2n1`, the inhibition was 1.7%. `c1ccc(CC2CCN(c3nc4ccccc4n4cnnc34)CC2)cc1` showed an inhibition of 7.3%. Work on `COC(=O)CNS(=O)(=O)c1ccc(OC)cc1` yielded an inhibition of -2.1%. `CCCn1nnc(NC(=O)COc2ccc(CC)cc2)n1` gave an inhibition of 14.5%. `COc1cc(S(=O)(=O)N(Cc2cccs2)C2CC2)ccc1-n1cnnn1` gave an inhibition of -4.5%. Molecule `CSc1cc(C)n(-c2ccccc2C)c(=S)c1C(C)=O` has an inhibition of -1.3%. Work on `COC(=O)CSc1nnc(-c2cccnc2)o1` yielded an inhibition of 4.2%. For `COc1ccc(CCN2C(=O)C3CC=C(C)CC3C2=O)cc1OC` (stereo not drawn), the inhibition was 3.1%. Work on `CC1(C)NC(=O)N(CCCCSc2ccc(Cl)cc2)C1=O` yielded an inhibition of 3.1%. `CN1CCCN(S(=O)(=O)c2ccc3c(c2)OCCO3)CC1` was tested, and the inhibition was 14.9%. Molecule `Cc1cc(/C=C2/SC(=O)N(CC(=O)OC(C)C)C2=O)c(C)n1C` has an inhibition of 9.2%. `Cc1cc2c(cc1C)N(C(=O)CN1C(=O)c3ccccc3C1=O)C(C)(C)c1ssc(=S)c1-2` was tested, and the inhibition was 2.3%. Work on `Cc1ccc(OCC(=O)N/N=C/c2ccncc2)cc1` yielded an inhibition of 10.7%. `Cc1cccc(-n2ncc(C#N)c2-n2cccc2)c1` gave an inhibition of -13.4%. For `Cc1cnc(NC(=O)C2CCCC2)s1`, the inhibition was -5.5%. In the case of `O=C(c1ccc(F)cc1)c1c[nH]c(C(=O)NCc2cccnc2)c1`, the inhibition is reported as -21.4%. `Cc1ccc(N2CCN(/N=C/c3cccs3)CC2)cc1` showed an inhibition of 9.9%. Molecule `CCOC(=O)CN(Cc1ccc(OC)c(OC)c1)S(=O)(=O)c1ccc(OC)cc1` has an inhibition of 4.6%. Molecule `CC(=O)c1c(C)[nH]c(C(=O)NCc2ccc(C)cc2)c1C` has an inhibition of 3.9%. In the case of `O=C(CSc1nnc(-c2cccs2)n1Cc1ccccc1)N1CCc2ccccc2C1`, the inhibition is reported as -1.7%. `CCOC(=O)c1nc(C)n(-c2ccc(Cl)cc2Cl)n1` gave an inhibition of -1.3%. In the case of `O=C1N=C(N2CCOCC2)S/C1=C\C=C/c1ccccc1`, the inhibition is reported as 0.2%. In the case of `CCCCc1nnc(NC(=O)CS(=O)(=O)Cc2ccccc2)s1`, the inhibition is reported as 3.6%. Work on `CC(C)(C)c1ccc(C(=O)NCC(=O)OCN2C(=O)c3ccccc3C2=O)cc1` yielded an inhibition of -8.4%. `N#CC1=C(N)N(c2ccc(F)cc2)C(=O)C1` gave an inhibition of 7%. In the case of `CCCCCCc1cc2cc(-c3nnc(-c4cccc(OC)c4)o3)c(=O)oc2cc1O`, the inhibition is reported as 30.9% (active). `CCOc1ccccc1NC(=O)C1CCCN(C(=O)Nc2ccccc2)C1` (stereo not drawn) showed an inhibition of -6%. `CC(C)(C)c1cc(=O)n2c(nc3ccccc32)[nH]1` gave an inhibition of 16.2%. Work on `O=C(CSc1ccccc1)Nc1ccc(NC(=O)c2ccco2)cc1` yielded an inhibition of 8.9%. Molecule `O=C(Nc1ccccc1C(=O)NCCCn1ccnc1)c1ccc(Cl)cc1Cl` has an inhibition of 4.3%. Molecule `O=C(/C=C/c1ccccc1)N/C(=C/c1ccccc1)C(=O)Nc1ccccc1O` has an inhibition of 10%. `COc1ccc(/C=N/Nc2nc3ccccc3c(=O)[nH]2)cc1` showed an inhibition of 2.7%. `CCCCNCc1ccc(SC)cc1` was tested, and the inhibition was -8.8%. `c1ccc2c(-c3nn4nnnc4c4ccccc34)cccc2c1` gave an inhibition of 11.7%. `CCOc1c2ccc(C(=O)NC3CCCc4ccccc43)cc2nn1CC` (stereo not drawn) was tested, and the inhibition was -7.5%. With `COc1ccc(NC(=O)CSc2nc(N)c(-c3ccccc3)c(=O)[nH]2)cc1` the inhibition was -3.5%. `CCCCCCc1cc2cc(-c3nnc(-c4ccccc4)o3)c(=O)oc2cc1O` gave an inhibition of 16%. In the case of `CC1CCCCN1S(=O)(=O)c1ccc(C(=O)Nc2nnc(-c3cccs3)o2)cc1` (stereo not drawn), the inhibition is reported as 17.2%. In the case of `O=C(Nc1ccon1)c1sc2ccccc2c1Cl`, the inhibition is reported as -12.9%. `CCOC(=O)C(Sc1ncc(C#N)c(N)n1)C(C)C` (stereo not drawn) showed an inhibition of 4.5%. For `Clc1ccc(C2=CSC3=Nc4cccc5cccc(c45)N23)cc1`, the inhibition was 13.9%. Work on `CCN1C(=O)/C(=C2/Sc3ccc(OC)cc3N2C)SC1=Nc1ccc(C)cc1` yielded an inhibition of -28%. `CC(c1ccco1)N(C(=O)Nc1ccccc1)C1CCCCC1` (stereo not drawn) showed an inhibition of -2%. `Cc1cc(S(=O)(=O)NC2CCCCC2)ccc1OCC(=O)NCc1cccnc1` was tested, and the inhibition was -9.7%. With `O=C(CN(c1ccccc1)S(=O)(=O)c1ccc(Cl)cc1)Nc1ccccc1C(=O)N1CCCC1` the inhibition was 3%. With `Nc1c(-c2cccc(Cl)c2)cnn1-c1cccc([N+](=O)[O-])c1` the inhibition was -9.9%. `CC(=O)NC1(c2cccc(F)c2)CCN(CC(=O)NC(C)C)CC1` showed an inhibition of -6.7%. For `O=C(Cn1c(-c2ccc(Cl)cc2)noc1=O)N1CCN(c2ccccc2F)CC1`, the inhibition was 27.2% (active). In the case of `c1ccc(-c2nccc(-c3ccc(-n4cnc5ccccc54)cc3)n2)nc1`, the inhibition is reported as 39.8% (active). `CC1=NN(C(C)C)C(=O)C1` showed an inhibition of 1.5%. Work on `CCCCN(CC)CCCNC(=O)CS(=O)(=O)Cc1nc(-c2cccc(OC)c2)oc1C` yielded an inhibition of 4.8%. `CCOC(=O)C1CN(S(=O)(=O)c2ccc(F)cc2)C1` showed an inhibition of 8.4%. In the case of `Clc1ccccc1SCc1nc2ccccc2[nH]1`, the inhibition is reported as 2.7%. In the case of `Oc1ccc2ccc3cccc[n+]3c2c1`, the inhibition is reported as 2.8%. With `Brc1ccc(-c2nnc(-c3ccccc3)o2)o1` the inhibition was -8.3%. Work on `COn1c(=O)c(=O)n(OC)c2ccccc21` yielded an inhibition of 3.4%. In the case of `COc1ccc(C(C#N)Nc2ccccc2C)cc1` (stereo not drawn), the inhibition is reported as 7.5%. For `CSc1ccc(/C=N\NC(=O)COc2ccc(Cl)cc2Br)cc1`, the inhibition was 26.5% (active). For `C=CCn1c(-c2ccc(Cl)cc2)ccc(C#N)c1=O`, the inhibition was 8.4%. `CCn1nc(C)c(NC(=O)/C=C/c2ccc(OC)c(COc3ccc(Br)cc3)c2)c1C` was tested, and the inhibition was 13.3%. For `O=C(N/N=C/c1ccsc1)c1cc(O)cc(O)c1`, the inhibition was 4.4%. With `Cc1cc(Cl)c(S(=O)(=O)N(C)C)cc1OCC(N)=O` the inhibition was -3.7%. With `CCc1ccc2c(c1)C1(NN=C(c3ccccc3)S1)C(=O)N2` (stereo not drawn) the inhibition was 15.3%. Molecule `COc1ccc2nc(SCC(=O)Nc3c(C)cc(C)cc3C)[nH]c2c1` has an inhibition of -3.6%. With `CCNC(=S)N1CCN(C(=O)c2ccco2)CC1` the inhibition was -9.6%. For `Cn1nc(C(F)(F)F)c2cc(NC(=O)OCC(C)(C)C)sc21`, the inhibition was -3.4%. With `CS(=O)(=O)N(CC(=O)Nc1ccc(Cl)c(Cl)c1)C1CCCCC1` the inhibition was -10%. `CC(C)c1nc(-c2ccccn2)no1` was tested, and the inhibition was 4%. Work on `Cn1c(=O)c2c(SCC(=O)N3CCOCC3)nc(C3CC3)nc2n(C)c1=O` yielded an inhibition of 4%. For `CCOC(=O)c1ccc(COC(=O)CCc2nc(-c3ccccc3)c(-c3ccccc3)o2)cc1`, the inhibition was 10.3%. Molecule `CCNc1nc(NC(C)C)nc(OCCOC(=O)c2ccccc2)n1` has an inhibition of -0.4%. In the case of `COc1cc(CNCc2cccs2)cc(Br)c1OC`, the inhibition is reported as 1.7%. In the case of `COc1ccc(OCC(=O)NN2Cc3ccccc3C2=N)cc1`, the inhibition is reported as 8.2%. In the case of `Cc1ccc(OCC(=O)N/N=C\c2ccco2)c(C)c1`, the inhibition is reported as -4.2%. `COc1ccc(-n2c(C)csc2=S)cc1` showed an inhibition of -3.8%. `CN1CCN(C(=O)Cn2c(C(F)(F)F)nc3ccccc32)CC1` was tested, and the inhibition was 1.3%. In the case of `Cc1ccc2nc(SC(C)C(=O)NCc3ccco3)[nH]c2c1` (stereo not drawn), the inhibition is reported as -3.6%. With `COC(=O)CNC(c1ccccc1Cl)c1cc(Br)ccc1NC(=O)CCN1CCOCC1` (stereo not drawn) the inhibition was 7.7%. Molecule `CC(C)(C)NC(=O)CSC(=Nc1ccccc1F)NC#N` has an inhibition of 11.7%. `CCOc1ccc(N=C2NC(=O)S/C2=C\c2ccc(O)cc2)cc1` was tested, and the inhibition was -3.4%. For `CCOC(=O)c1[nH]c(C)c(C(=O)OCC(=O)N2c3ccccc3CC2C)c1C` (stereo not drawn), the inhibition was 2.3%. With `Cc1oc(-c2ccccc2Cl)[n+]([O-])c1C` the inhibition was -4.8%. For `CCCCN1C(=O)/C(=C2/C=CC=CN2C)SC1=S`, the inhibition was -5.6%. Molecule `CCN1CCN(C(=O)/C=C\C(=O)O)CC1` has an inhibition of -7%. With `O=C(Nc1ccc2sc3ccccc3c(=O)c2c1)c1ccccc1Cl` the inhibition was 1.6%. Work on `Cc1nc2ccccc2n1C(=O)N1CCOCC1` yielded an inhibition of 1.2%. For `O=C(Nc1cccc2ncccc12)C(Cl)(Cl)Cl`, the inhibition was -4%. In the case of `CC(C)n1c(-c2cccs2)nc2ccccc21`, the inhibition is reported as -3.5%. With `CCSc1nnc(NC(=O)c2ccc(C)cc2)s1` the inhibition was -2.4%. Molecule `CCOC(=O)c1c(NC(C)=O)sc2c(O)c(Br)ccc12` has an inhibition of 7.9%. `O=C(Nc1ccccc1[N+](=O)[O-])C1C(c2ccccc2)=C1c1ccccc1` was tested, and the inhibition was -0.6%. Molecule `COc1ccc(-n2cnc3cc(NCc4ccco4)ccc32)cc1` has an inhibition of 6.5%.
